proKLK7 act – activates the human kallikrein-7 zymogen. hit rate 0.9% among 370,000. AID 652039. purified proKLK7, EDANS-DABCYL substrate fluorescence; 100% is mature enzyme control, 0% vehicle. activation, % at 7 µM. P49862;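 active = activation above the mean of all tested compounds plus 3 SD, computed per campaign excluding outliers beyond control limits, cut at about 13% in these data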
ADAM10 inh – ADAM10 inhibition, QFRET primary screen. O14672. recombinant ADAM10, EDANS/DABCYL FRET peptide cleavage, 3 h. inhibition, % at 7 µM. hit rate 0.62% among 370,000;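 active = inhibition above a per-campaign cutoff equal to the mean of compounds falling between control-based bounds plus 3 SD, cut at about 20% in these data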;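 also: 0% = DMSO wells while the 100% control is not disclosed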
PLC-gamma1 inh – blocks human PLC-gamma1 enzyme activity; P19174; AID 720700; purified PLC-gamma1, fluorogenic substrate, fluorescence; inhibition, % at 12.2 µM; hit rate 0.84% among 370,000; in the data active = inhibition above about 9.5%
PLCb3 inh – blocks human PLC-beta3 enzyme activity; Q01970; Purified PLC-beta3, fluorogenic substrate, fluorescence; inhibition, % at 12.2 µM; hit rate 0.18% among 370,000;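 also: 0% = median of compound wells on plate and 100% = full blocker control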
ADAM17 inh – inhibitors of human ADAM17. AID 720648. P78536. recombinant ADAM17, EDANS/DABCYL FRET peptide cleavage. inhibition, % at 6.95 µM. hit rate 0.83% among 370,000;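 active = inhibition above the mean of compounds lying between control limits plus 3 SD, set per campaign, cut at about 8.5% in these data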;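 also: 0% = DMSO-only wells as the low control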
Target sequence (P78536 215-824 limits assumed): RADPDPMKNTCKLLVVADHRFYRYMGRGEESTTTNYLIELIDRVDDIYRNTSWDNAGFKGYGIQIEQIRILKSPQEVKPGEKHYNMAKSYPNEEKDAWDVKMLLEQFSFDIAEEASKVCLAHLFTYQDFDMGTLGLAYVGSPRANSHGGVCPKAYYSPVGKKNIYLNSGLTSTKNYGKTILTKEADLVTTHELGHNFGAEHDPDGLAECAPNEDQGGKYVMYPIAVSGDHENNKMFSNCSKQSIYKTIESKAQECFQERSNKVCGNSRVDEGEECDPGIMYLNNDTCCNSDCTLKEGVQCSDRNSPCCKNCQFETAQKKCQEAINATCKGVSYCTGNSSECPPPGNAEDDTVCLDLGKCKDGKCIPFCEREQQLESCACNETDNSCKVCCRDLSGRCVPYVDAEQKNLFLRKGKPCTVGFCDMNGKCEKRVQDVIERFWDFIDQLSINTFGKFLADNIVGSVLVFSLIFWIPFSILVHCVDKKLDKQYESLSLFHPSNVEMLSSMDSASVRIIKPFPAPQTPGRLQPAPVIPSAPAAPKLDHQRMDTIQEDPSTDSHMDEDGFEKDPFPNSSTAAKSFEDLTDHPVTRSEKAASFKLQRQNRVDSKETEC
ADAM10 counter – inhibits human ADAM10 in ADAM17 exosite counter-screen; hit rate 47% among 2,900; inhibition, % at 6.95 µM; AID 743256; recombinant ADAM10, EDANS/DABCYL FRET peptide cleavage, 3 h; shares compounds with ADAM17 inh;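 active = mean inhibition over the triplicate runs exceeds the activity threshold set in the earlier primary screen, cut at about 20% in these data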;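 also: 0% = DMSO wells and 100% = marimastat wells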
ADAM17 confirm – confirmation of inhibitors of human ADAM17; shares compounds with ADAM17 inh; recombinant ADAM17, EDANS/DABCYL QFRET peptide cleavage; inhibition, % at 6.95 µM; hit rate 65% among 2,900; AID 743257;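 active = mean inhibition across replicates above the hit cutoff set in the primary screen, cut at about 8.5% in these data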;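 also: 0% = DMSO wells and 100% = marimastat wells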
PLCgamma1 ctr – PLC-gamma1 inhibition, counter-screen for PLC-beta3 hits. shares compounds with PLC-gamma1 inh. purified PLC-gamma1, fluorogenic substrate, fluorescence. inhibition, % at 12.3 µM. hit rate 3.1% among 3,300; in the data active = inhibition above about 9.5%
PLCbeta3 conf – confirmation of human PLC-beta3 inhibitors. shares compounds with PLC-gamma1 inh. purified PLC-beta3, fluorogenic substrate fluorescence. inhibition, % at 12.3 µM. hit rate 1% among 3,300. AID 743261
Active calls of the source: *; i = inactive; x = no result shown. Compounds with a hit are over-represented: about 2.9% of the library has one in this group of screens. Rule as the data show it, unless noted: active = inhibition above about 11%; inactive = the rest.

SMILES | proKLK7 act | ADAM10 inh | PLC-gamma1 inh | PLCb3 inh | ADAM17 inh | ADAM10 counter | ADAM17 confirm | PLCgamma1 ctr | PLCbeta3 conf
COc1cccc(C(=O)n2ccc3ccc(-c4ccc5ccn(Cc6ccc(C#N)cc6)c5c4)cc32)c1 | -1.8 | -20.3 | -74.4 | -89.0 | -7.0 | x | x | x | x
C=C1C(=O)[C@]23C[C@H]1CC[C@H]2[C@]1(C)CCC[C@@](C)(C(=O)OC)[C@H]1C[C@@H]3O | -0.9 | 0.9 | -0.6 | -0.7 | -2.3 | x | x | x | x
COc1ccccc1NC(=O)c1c([N+](=O)[O-])c(C(C)(C)C)nn1C | -0.1 | 2.1 | 11.9* | 7.4 | 8.6* | 0.4 | 1.6 | 2.0 | 3.1
COc1ccc(C(=O)n2cc(C(=O)c3cc(C)ccc3O)cn2)cc1 | 0.3 | 1.8 | 0.1 | -1.3 | -0.3 | x | x | x | x
COc1cccc(/C(C)=N/NS(=O)(=O)c2ccc(Cl)cc2)c1 | -0.3 | -4.6 | 3.2 | -0.4 | -4.8 | x | x | x | x
COc1ccc(-c2nnn3c2Cn2c4ccccc4c(=O)n2[C@@H](C(C)C)C3)cc1 | 0.7 | -138.8 | -5.6 | -16.0 | -34.9 | x | x | x | x
c1ccc(CSc2nnc(SCc3ccccn3)s2)nc1 | 0.3 | 9.3 | 11.1* | 14.4* | 9.0* | 5.1 | 8.5 | -4.5 | -2.6
COC(=O)[C@]12C[C@H](CC(=O)NCCCCc3ccccc3)C(=O)N(Cc3cccc4ccccc34)C1=C[C@H](C(C)C)O[C@@H]2C1CC1 | -0.6 | 6.1 | 12.7* | 2.1 | 9.6* | 12.3 | 11.6* | -0.8 | -5.9
O=C1CSc2ccc(C(=O)N3CCCC(C(=O)N4CCCC4)C3)cc2N1 (stereo not drawn) | -0.2 | -7.2 | 0.4 | 3.4 | 2.6 | x | x | x | x
CC(=O)Nc1ccc(-c2ccnc3c2CC(C)(C(=O)NCCc2ccccc2)O3)cc1 (stereo not drawn) | -0.3 | -8.1 | 13.7* | 5.9 | 9.5* | 11.2 | 7.3 | -3.6 | 0.2
O=C(C1CCCCN1S(=O)(=O)c1ccccc1)N1CCN(Cc2ccccc2)CC1 (stereo not drawn) | 0.0 | 2.1 | 0.6 | 2.0 | -2.9 | x | x | x | x
COc1ccc(NC(=O)C2Cc3c(-c4ccc(Cl)cc4)ccnc3O2)cc1OC (stereo not drawn) | 0.5 | 2.6 | 1.1 | 0.7 | 0.6 | x | x | x | x
Cc1cc2c(c(=O)o1)[C@@]1(C(=O)N(C)c3ccccc31)C1=C(CC3(CCCCC3)OC1=O)O2 | -0.2 | -13.4 | 0.7 | -0.5 | -3.0 | x | x | x | x
Cc1c(C(=O)NCc2ccccc2)oc2ccc(S(=O)(=O)N3CCC4(CC3)OCCO4)cc12 | 1.0 | 12.1 | 10.3* | 0.7 | 9.6* | 4.0 | 6.5 | -6.5 | -1.7
C=CCNc1cccc(Br)c1 | 0.1 | 4.4 | 4.1 | 11.2* | 9.1* | 3.6 | 2.4 | -7.5 | -3.4
O=C(O)CCCN1C(=O)C2C3CCC(C3)C2C1=O (stereo not drawn) | 0.1 | -9.7 | 11.6* | 6.7 | 9.1* | -10.6 | -3.6 | -3.1 | 1.0
CCC/C(O)=C1\C(=O)CCCC1=NC(C)C(=O)O (stereo not drawn) | -0.1 | 5.8 | 9.8* | 6.9 | 10.0* | 9.8 | 7.2 | -8.0 | -2.4
C=CCN=C1NC(c2cccc(Cl)c2)C(C(=O)OC)=C(C)N1Cc1cccc(C(F)(F)F)c1 (stereo not drawn) | 0.1 | 0.0 | 9.2 | 11.7* | 10.0* | 7.7 | 7.5 | -11.1 | -6.9
Cc1ccccc1NC(=O)C1CCCN1S(=O)(=O)c1cccnc1 (stereo not drawn) | 0.0 | 4.2 | 2.5 | -0.1 | -0.6 | x | x | x | x
CC(=O)Oc1ccc2c(c1)C(=O)c1ccccc1CO2 | -7.7 | -11.8 | -53.1 | -71.4 | -8.9 | x | x | x | x
COC(=O)[C@]12C[C@H](CC(=O)NCc3ccc(C)o3)C(=O)N(Cc3ccccc3)C1=C[C@H](C1CCCC1)O[C@@H]2C | 0.4 | 8.7 | 6.8 | 12.0* | 12.3* | 10.4 | 6.6 | -7.8 | -3.9
Cc1cccc(NS(=O)(=O)c2ccc3c(c2)Cc2cc(S(=O)(=O)Nc4cccc(C)c4C)ccc2-3)c1C | -0.4 | 18.4 | 10.3* | 3.6 | 10.6* | 13.1 | 10.3* | -6.8 | -1.6
C#CCNC(=O)C[C@H]1C[C@@]2(C(=O)OC)C(=C[C@H](C(C)C)O[C@@H]2C2CC2)N(Cc2cccc3ccccc23)C1=O | -0.8 | 10.0 | 9.5* | -0.6 | 8.9* | 6.3 | 7.6 | -7.4 | -1.5
CCC(c1c[nH]c2ccccc12)c1cn(C)c2ccccc12 (stereo not drawn) | -0.1 | -5.3 | -8.4 | -11.4 | -0.4 | x | x | x | x
COc1cc(OC)cc(C(=O)NCCN2C(=O)S/C(=C\c3cccs3)C2=O)c1 | -0.2 | -0.4 | 2.5 | -4.1 | 0.3 | x | x | x | x
SMILES | proKLK7 act | ADAM10 inh | PLC-gamma1 inh | PLCb3 inh | ADAM17 inh | ADAM10 counter | ADAM17 confirm | PLCgamma1 ctr | PLCbeta3 conf
O=S(=O)(c1cccs1)N1CCC(CO)(Cc2ccc(Cl)cc2)CC1 | 0.1 | 16.9 | 10.0* | -0.1 | 11.9* | 0.6 | 7.6 | -1.0 | 0.0
COc1ccc(S(=O)(=O)NCC(c2ccco2)N2CCc3ccccc32)cc1 (stereo not drawn) | -0.1 | 18.3 | 10.7* | 2.5 | 14.1* | 18.1 | 12.4* | -2.7 | 0.0
O=C(Nc1ccc(F)cc1)C(c1cccc(F)c1)N1CCN(C(=O)c2ccco2)CC1 (stereo not drawn) | 0.5 | -2.4 | 2.2 | 4.0 | -0.4 | x | x | x | x
Cc1cccc(Nc2nc(NCc3ccco3)nc(N)c2[N+](=O)[O-])c1 | -0.4 | 4.7 | -1.1 | -5.9 | -2.7 | x | x | x | x
C=C(C)CNC(=S)N/N=C/c1ccc(NC(C)=O)cc1 | -0.4 | -0.8 | 3.9 | -2.9 | 3.9 | x | x | x | x
COc1cccc(Oc2ccc(S(=O)(=O)N3CCCC3)cc2[N+](=O)[O-])c1 | -0.1 | 17.8 | 9.6* | -2.7 | 8.7* | 13.1 | 3.0 | 2.3 | 0.6
CC(C)(Oc1ccc(Cl)cc1)C(=O)OCC(=O)Nc1ncc(Cl)cc1Cl | 0.7 | 14.7 | 7.7 | 12.1* | 9.9* | -0.2 | 0.3 | -0.5 | 1.2
Cc1ccc(NC(=O)C2CCN(S(=O)(=O)c3ccc4c(c3)NC(=O)C(C)S4)CC2)cc1C (stereo not drawn) | 0.0 | 16.2 | 3.7 | -4.5 | 8.3 | x | x | x | x
COc1ccccc1/C=C/c1nc(C#N)c(N(C)C)o1 | -9.1 | i | i | i | i | x | x | x | x
COc1ccc(Cc2nnc(SCC(=O)Nc3ccc(C)cc3)n(N)c2=O)cc1 | 0.6 | 6.8 | 10.0* | -3.7 | 9.8* | 0.8 | 0.5 | -7.8 | -2.6
